Among all 68,000 compounds or so, about 2,700 (4%) showed an effect of 50% or more. Many of the other results were omitted from the sample, so strong results are more common in it than they were.
system: Plasmodium berghei; assay: Screen against P. berghei liver stage (PbLuc), transformed with Luciferase, at 2uM; type: functional, HepG2; conditions: tested at 2 uM

Structure (SMILES) | INHIBITION [%]
O=C(NC[C@H]1OC[C@@H](NCc2ccccc2F)[C@@H]1O)c1ccc(F)cc1 | -13.88
CN1CCCC(CCC(=O)N2CCc3sc(C(=O)N(C)C)cc3C2)C1 (stereo unspecified) | 74.44
Cc1cccc(C(=O)NCCCN2CCc3ccccc3C2)c1C | 28.88
COc1ccc(-n2ccc(C(=O)NCCN3CCCCCC3)n2)cc1 | 23.42
Clc1ccc2oc(C3CCN(Cc4nc(C5CC5)no4)CC3)nc2c1 | 10.11
CN1C(=O)CCC12CCC(NC(=O)NCc1cccnc1)CC2 (stereo unspecified) | -14.64
O=C(COc1ccccc1)NCCNC(=O)c1scnc1Cl | 7.71
COc1ccnc(NC(Cc2ccccc2)C(N)=O)n1 (stereo unspecified) | 33.9
CCn1ccc(CNC(=O)c2cc(OC)cc(OC)c2)n1 | 65.06
Cc1ccccc1-c1cc(NC(=O)NC2CC2)n(CCO)n1 | 57.75
O=C(NCC1CC1)C1CN(C(=O)c2ccco2)CC12CCOCC2 (stereo unspecified) | 14.39
COCC1CN(CC2CC2)Cc2nn(C)cc21 (stereo unspecified) | 30.38
CN(C)c1nccc(N2CCO[C@H]3CN(Cc4nccn4C)C[C@H]32)n1 | 11.6
CS(=O)(=O)Cc1nc(CNc2c(F)cc(F)cc2F)cs1 | 1.42
CC(C)c1cc(C(=O)N[C@@H]2CC[C@@H](Oc3ccccc3)[C@@H]2O)on1 | 19.69
CCCc1nc(N2CCCN(c3ncccn3)CC2)c2cnn(C)c2n1 | 17.73
Oc1cccc(-c2cc(CC3(N(CC4CC4)CC4CC4)COC3)no2)c1 | -4.2
CCn1cc(NC(=O)NCC(c2cccc(F)c2)N(C)C)cn1 (stereo unspecified) | -41.59
c1csc(-c2nc(CNCCn3cccn3)cs2)c1 | 4.18
Cc1ccccc1OC1CCN(CC(=O)Nc2ccn(C)n2)CC1 | 9.02
NC(=O)c1ccc(NC2CCOC3(CCCC3)C2)nn1 (stereo unspecified) | -0.45
CC(C)c1cc(C(=O)NC2CCN(CC(N)=O)CC2)nn1C(C)(C)C | 0.79

Structure (SMILES) | INHIBITION [%]
CN(C)C1CCN(C(=O)CCc2cc(Br)cs2)CC1 | 41.05
O=C(CCC(=O)N1CCCC1c1ccsc1)N1CCOCC1 (stereo unspecified) | -26.92
CN(C(=O)c1cccn1C)C1CCC(NC(=O)OC(C)(C)C)CC1 (stereo unspecified) | 62.51
COc1ccc(OC)c(CCNc2ncc(S(N)(=O)=O)s2)c1 | -0.95
CC1CN(c2ncccc2C(=O)Nc2cccc3c2CCCC3)CCN1 (stereo unspecified) | 39.51
Cc1ccccc1N1CC(C)N(C(=O)CCn2cccn2)CC1=O (stereo unspecified) | 51.08
O=C1CO[C@@H]2CN(S(=O)(=O)c3ccccc3)C[C@H]2N1CC1CC1 | -30.12
COC(=O)CNC(=O)C12CCC(=O)N1c1cc(Cl)ccc1S2 (stereo unspecified) | 48.21
CN(Cc1nc(Cc2ccccc2F)no1)CC1Cc2ccccc2O1 (stereo unspecified) | 60.9
Cc1occc1C(=O)N1CCOCC2(CCN(Cc3nccs3)C2)C1 (stereo unspecified) | 3.85
Cc1ccc(C(CC(=O)O)NC(=O)CCc2cccs2)cc1 (stereo unspecified) | -34.12
CCn1cnnc1CNC(=O)N(C)Cc1ccc2c(c1)OCO2 | -19.35
CC(C)C(=O)NCc1ccccc1NS(=O)(=O)c1ccccc1 | -1.56
OC1(Cn2ccc3ncccc32)CCN(Cc2cc(F)cc(F)c2)CC1 | 31.56
Cc1c(C(=O)N2CCN(C)[C@@H]3CS(=O)(=O)C[C@@H]32)[nH]c2ccc(F)cc12 | 28.95
CCC(NC(=O)c1cnc(N(C)C)nc1C)c1ccncc1 (stereo unspecified) | 57.34
COCCN1C[C@@H]2CC[C@H]1CN(Cc1cc(=O)c3cc(C)ccc3[nH]1)C2 | -23.58
O=C(NC1CC1)c1cc(Cl)ccc1-n1cnnn1 | -14
Nc1no[n+]([O-])c1C(=O)NCc1ccccn1 | -18.45
CN1C(=O)[C@@H]2CC[C@H]1CN(c1ncnc3ccsc13)C2 | 14.82
CC(c1ccccc1)N(C)CC(=O)NCCC#N (stereo unspecified) | 59.24
Cc1ncc2c(n1)CN(CC(=O)Nc1ccncc1)CC2 | -63.75

Structure (SMILES) | INHIBITION [%]
OCC(CO)N1CCC(c2nnc(Cn3ccnc3)n2C2CC2)CC1 | 32.26
Cc1cccc2cc(C(=O)N3CCSCC3)n(C)c12 | 19.04
NC(=O)N1CCc2ncc(CNC(=O)CC3CC3)n2CC1 | 25.08
Cc1ncsc1CNC(=O)N1CCN(Cc2ccccc2)C[C@H]1C | 37.41
O=C(c1ccc2c(c1)[nH]c(=O)n2C1CCC(O)CC1)N1CCOCC1 (stereo unspecified) | 42.8
COc1ccc2c(C)c(C(=O)NC3CCN(S(C)(=O)=O)CC3)oc2c1 | 11.9
Cc1csc(N2CCCN(C(=O)c3c(C)oc(C)c3C)CC2)n1 | -1.5
C=C(C)CN1CCC(NC(=O)c2scnc2C)CC1 | -7.13
CC(C)(O)CN1CCN(C(=O)c2ccn(-c3cccc(F)c3)n2)CC1 | 65.76
Cc1ccc(C2COCCN2C(=O)c2ccc(C)s2)o1 (stereo unspecified) | 3.63
CC1=Nc2c(c(=O)[nH]n2C(C)C)C(c2ccc3c(c2)n(C)c(=O)n3C)S1 (stereo unspecified) | 53.71
Cc1cnn(CC2CCCCN2C(=O)c2cccnc2N(C)C)c1 (stereo unspecified) | 70.27
Cc1nonc1CN(C)Cc1c[nH]nc1-c1ccc(F)cc1F | 2.59
O=C(c1ccco1)N1C[C@@H]2OCCN(c3ncccn3)[C@@H]2C1 | 41.73
Cn1cccc1C(=O)N1CCc2ncnc(C3CC3)c2CC1 | 11.72
COCCS(=O)(=O)Nc1ccc(-n2cncn2)c(F)c1 | 3.33
O=C(O)[C@@H]1CN(Cc2c[nH]c(CC3CCCC3)n2)C[C@H]1c1ccncc1 | 25.35
Nc1ncccc1C(=O)NCc1ccc(Br)cc1 | 49.69
COc1ccnc(NC2CCN(CC(=O)N3CCCC3)CC2)n1 | 72.05
CCC1CN(c2nnc(C)c(C)c2C#N)CCO1 (stereo unspecified) | 11.18
CC(C)(O)CN1CCN(C(=O)c2cccn2Cc2ccncc2)CC1 | -51.5
CC(C)c1nc(CN2CCN(C(C)c3nc(C4CC4)no3)CC2)no1 (stereo unspecified) | -42.32

Structure (SMILES) | INHIBITION [%]
Cc1nc(CN2CCCn3c(nc(Cn4cncn4)cc3=O)C2)cs1 | 37.6
CCCOc1ccc(CNC(=O)N2CCC(C(N)=O)C2)cc1 (stereo unspecified) | 76.69
COc1ccc(N2CCC(N(C)C(=O)C(C)SC)CC2)cc1 (stereo unspecified) | 27.5
Cc1ccc2[nH]c([C@H]3CCN(CC4CCCCC4)C3)nc2c1 | 63.89
OCCn1nccc1C1CCN(CCOc2ccccc2F)CC1 | 17.31
CN1CCN(C(=O)Cc2cccc(F)c2)Cc2cccnc21 | 26.09
CCOCc1cncc2c1CCN(S(=O)(=O)c1ccccc1)C2 | -18.7
CN(C)C(=O)[C@@H]1C[C@@H]2[C@@H](CCN2Cc2nccs2)O1 | 55.11
CC(C)(C)C(O)CN1CCN(CCOCC(F)(F)F)CC1 (stereo unspecified) | -17.11
N#Cc1ccc(C(=O)N2CC(c3nc(-c4ncccn4)no3)C2)cc1 | 11.43
CCc1c(C(=O)NCC(=O)OCC2CC2)cnn1-c1ccc(C)cc1 | -14.3
Cc1nonc1CN(C)Cc1nc(-c2cccc(F)c2F)oc1C | -25.82
CN1CCCN(C(=O)NCCNc2cnccn2)CC1 | 12.88
Cc1nc2c(c(=O)[nH]1)CN(Cc1ccc3c(c1)CCCN3C)CC2 | 30.25
CNC(=O)CN1C(=O)CCC12CCCN(CCc1ccccc1)C2 (stereo unspecified) | 0.2
Cc1cc2n(n1)CCN(c1nc(N(C)C)nc3c1CCNC3)C2 | 15.46
CC(=O)N1CC2(CCCCN2Cc2ccc(Cl)cc2)Cc2ccccc21 (stereo unspecified) | -31.86
CN(C)c1ccc(C(=O)N2CCCC(n3cccn3)C2)cn1 (stereo unspecified) | 39.54
O=C(c1ccsc1)N1CCO[C@@H]2CN(Cc3cccs3)C[C@@H]2C1 | 78.93
COc1cccc(CNCc2c(C)nn(C)c2N(C)C)c1 | -32.89
F[C@@H]1CN(Cc2cccnc2)C[C@@H]1OCc1nc2ccccc2[nH]1 | 20.41
C[C@H](O)CNc1cc(-c2ccncc2)ncn1 | -29.38

Structure (SMILES) | INHIBITION [%]
O=C(c1ccc(-n2cnnc2)cc1Cl)N1CCCC(O)(CO)CC1 (stereo unspecified) | 58.57
COc1ccccc1C(NCc1ccc(SC)cc1)c1nccn1C (stereo unspecified) | 16.26
COCC(=O)N1CCC2(C1)c1ccccc1S(=O)(=O)N2CC1CC1 (stereo unspecified) | -11.81
CCCc1n[nH]c(=O)n1Cc1ccc(OC)cc1 | -13.14
Cc1ccc(C(=O)NCC(O)c2ccc(Cl)s2)c(=O)[nH]1 (stereo unspecified) | 10.05
Cc1ccncc1NC(=O)C1CSc2ncc(C)c(=O)n2C1 (stereo unspecified) | 13.95
CCc1nc(C2CCCN2Cc2ccno2)no1 (stereo unspecified) | -62.13
O=c1c2ccc(C(F)(F)F)cc2ncn1CCCN1CCCCC1CO (stereo unspecified) | -13.49
Cc1nc(CN2CCCN(C(=O)CCc3ccco3)CC2)cs1 | 11.2
CC(C)c1nn(C)c(Cl)c1CNCc1ccc2c(c1)OCCO2 | 8.37
NC(=O)c1cc(C2CCCN(C(=O)CCc3ccccn3)C2)n[nH]1 (stereo unspecified) | -0.71
CN(C)CC(=O)N1Cc2nc(C(=O)NCc3ccccc3)oc2C1 | 16.4
Cc1cc(C)n(CC2CCCN2CCS(C)(=O)=O)n1 (stereo unspecified) | -6.16
CNC(=O)c1ccc(C(=O)N2CCCCC2Cn2cc(C)cn2)cn1 (stereo unspecified) | 61.96
CC(C)c1nnc2n1CCN(C(=O)CN1Cc3ccccc3C1=O)C2 | 53.03
CC(C)n1c(C2CCCN(CC(=O)NC(N)=O)C2)nc2ccccc21 (stereo unspecified) | 0.31
CC(C)OCCC(=O)Nc1c(-c2ccc(F)cc2)ncn1C | 6.47
COc1cccc(CN(C)Cc2ccc(C#N)cc2)c1OC | 10.52

— ChEMBL document CHEMBL4513216, “Probing the Open Global Health Chemical Diversity Library for Multistage-Active Starting Points for Next-Generation Antimalarials” (ACS Infect Dis, 2020)
